Data taken from PubChem BioAssay.
The source made the active and inactive calls.

Legend:
[1] = small molecules captured by biotinylated probe aFSTL3 – biochemical, small-molecule microarray, fluorescence 635/667, stem cell growth factor project, primary screen (AID 1064); settings: higher = more signal;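 also: measures binding of the biotinylated anti-FSTL3 antibody to printed compounds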
[2] = binders from COS7 lysate, DM2A8 probe, primary screen, torsin A project, cell lysate, small-molecule microarray, fluorescence 635/667 (AID 1065); settings: higher = more signal, COS7 lysate expressing mutant human TOR1A
[3] = small molecules captured by biotinylated probe aFGF2 – biochemical, small-molecule microarray, fluorescence 635/667, stem cell growth factor project, primary screen (AID 1067); settings: higher = more signal;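 also: measures binding of biotinylated aFGF2 protein to printed compounds on slides; z-score merges feature fluorescence and signal-to-noise across triplicate slides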
[4] = small molecules captured by biotinylated probe aFGF10 – biochemical, small-molecule microarray, fluorescence 635/667, stem cell growth factor project, primary screen (AID 1071); settings: higher = more signal;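 also: score merges 667 nm spot intensity and signal to noise from triplicate slides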
[5] = biological target: Neurogenic locus notch homolog protein 2 (Homo sapiens) (UniProt Q04721); assay: small molecules binding Notch2 protein – biochemical, small-molecule microarray, 635 nm fluorescence, stem cell growth factors, primary screen (AID 1073); settings: higher = more signal
Neurogenic locus notch homolog protein 2 (Homo sapiens), sequence (Q04721 whole entry, looked up, canonical isoform): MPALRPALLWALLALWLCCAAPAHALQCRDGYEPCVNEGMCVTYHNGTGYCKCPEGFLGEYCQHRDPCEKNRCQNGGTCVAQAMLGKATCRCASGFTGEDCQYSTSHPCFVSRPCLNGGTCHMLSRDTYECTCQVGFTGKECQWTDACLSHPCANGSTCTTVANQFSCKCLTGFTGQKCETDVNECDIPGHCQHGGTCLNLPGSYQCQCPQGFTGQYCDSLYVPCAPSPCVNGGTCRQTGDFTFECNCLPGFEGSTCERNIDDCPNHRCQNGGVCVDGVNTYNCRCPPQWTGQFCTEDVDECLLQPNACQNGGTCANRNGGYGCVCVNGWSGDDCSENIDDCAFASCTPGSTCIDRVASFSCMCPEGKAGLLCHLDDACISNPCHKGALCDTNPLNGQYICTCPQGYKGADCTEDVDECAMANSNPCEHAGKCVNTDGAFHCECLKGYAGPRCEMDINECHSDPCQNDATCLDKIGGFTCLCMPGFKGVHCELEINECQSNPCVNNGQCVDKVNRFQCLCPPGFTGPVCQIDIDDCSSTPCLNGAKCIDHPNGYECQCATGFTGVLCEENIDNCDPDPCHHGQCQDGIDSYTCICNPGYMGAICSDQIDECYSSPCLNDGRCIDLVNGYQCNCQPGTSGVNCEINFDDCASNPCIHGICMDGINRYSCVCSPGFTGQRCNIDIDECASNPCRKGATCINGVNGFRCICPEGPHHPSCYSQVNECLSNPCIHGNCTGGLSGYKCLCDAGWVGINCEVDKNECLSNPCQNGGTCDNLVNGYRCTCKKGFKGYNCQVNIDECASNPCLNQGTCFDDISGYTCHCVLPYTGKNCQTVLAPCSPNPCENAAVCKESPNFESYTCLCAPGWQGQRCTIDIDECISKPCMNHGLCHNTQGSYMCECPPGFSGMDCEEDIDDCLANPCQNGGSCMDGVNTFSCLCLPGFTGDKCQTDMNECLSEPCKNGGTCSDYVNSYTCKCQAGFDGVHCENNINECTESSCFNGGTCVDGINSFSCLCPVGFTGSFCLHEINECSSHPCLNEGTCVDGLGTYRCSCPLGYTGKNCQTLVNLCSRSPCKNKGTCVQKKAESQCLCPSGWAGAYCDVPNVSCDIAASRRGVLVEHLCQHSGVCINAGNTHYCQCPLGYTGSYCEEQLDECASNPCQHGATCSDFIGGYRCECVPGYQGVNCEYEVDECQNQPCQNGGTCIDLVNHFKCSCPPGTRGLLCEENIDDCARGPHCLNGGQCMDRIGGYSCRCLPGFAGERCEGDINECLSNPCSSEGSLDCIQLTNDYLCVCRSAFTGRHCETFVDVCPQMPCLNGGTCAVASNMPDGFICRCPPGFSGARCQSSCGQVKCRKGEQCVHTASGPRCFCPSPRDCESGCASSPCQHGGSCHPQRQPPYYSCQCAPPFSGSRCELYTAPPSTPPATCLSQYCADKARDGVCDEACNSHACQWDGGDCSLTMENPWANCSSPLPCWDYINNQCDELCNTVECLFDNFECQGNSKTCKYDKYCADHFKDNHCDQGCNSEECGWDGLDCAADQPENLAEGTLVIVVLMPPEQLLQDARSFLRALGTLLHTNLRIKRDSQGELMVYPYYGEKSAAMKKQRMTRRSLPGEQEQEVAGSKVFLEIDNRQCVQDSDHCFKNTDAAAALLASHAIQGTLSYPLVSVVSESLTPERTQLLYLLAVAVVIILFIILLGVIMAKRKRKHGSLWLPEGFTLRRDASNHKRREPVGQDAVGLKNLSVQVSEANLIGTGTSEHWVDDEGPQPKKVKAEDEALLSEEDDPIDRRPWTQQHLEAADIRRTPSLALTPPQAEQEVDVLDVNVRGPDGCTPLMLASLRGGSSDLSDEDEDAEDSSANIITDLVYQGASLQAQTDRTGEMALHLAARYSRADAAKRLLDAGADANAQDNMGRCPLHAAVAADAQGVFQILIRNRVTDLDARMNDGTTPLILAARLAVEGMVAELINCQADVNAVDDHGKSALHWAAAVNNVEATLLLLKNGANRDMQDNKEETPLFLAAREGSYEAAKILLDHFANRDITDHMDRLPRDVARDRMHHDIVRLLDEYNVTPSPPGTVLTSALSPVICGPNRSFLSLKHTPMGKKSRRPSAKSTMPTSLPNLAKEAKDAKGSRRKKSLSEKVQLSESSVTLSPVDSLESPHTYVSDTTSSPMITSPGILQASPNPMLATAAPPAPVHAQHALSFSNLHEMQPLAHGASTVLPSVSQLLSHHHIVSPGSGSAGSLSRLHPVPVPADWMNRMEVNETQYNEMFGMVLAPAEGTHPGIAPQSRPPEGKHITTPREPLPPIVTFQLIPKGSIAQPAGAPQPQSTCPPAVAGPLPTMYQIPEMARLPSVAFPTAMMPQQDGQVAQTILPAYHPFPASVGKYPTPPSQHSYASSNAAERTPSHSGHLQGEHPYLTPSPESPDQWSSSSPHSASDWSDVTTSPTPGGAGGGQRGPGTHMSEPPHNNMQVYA

[6] = biological target: Pro-neuregulin-1, membrane-bound isoform (Homo sapiens) (UniProt Q02297); assay: small molecules binding neuregulin-1 protein – biochemical, small-molecule microarray, fluorescence 635/667, psychiatric disease protein project, primary screen (AID 1075); settings: NRG1 binding, 635 nm fluorescence, higher = more signal;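 also: score combines 667 nm spot fluorescence with signal to noise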
Pro-neuregulin-1, membrane-bound isoform (Homo sapiens), sequence (Q02297 whole entry, looked up, the tested form may be a part, canonical isoform): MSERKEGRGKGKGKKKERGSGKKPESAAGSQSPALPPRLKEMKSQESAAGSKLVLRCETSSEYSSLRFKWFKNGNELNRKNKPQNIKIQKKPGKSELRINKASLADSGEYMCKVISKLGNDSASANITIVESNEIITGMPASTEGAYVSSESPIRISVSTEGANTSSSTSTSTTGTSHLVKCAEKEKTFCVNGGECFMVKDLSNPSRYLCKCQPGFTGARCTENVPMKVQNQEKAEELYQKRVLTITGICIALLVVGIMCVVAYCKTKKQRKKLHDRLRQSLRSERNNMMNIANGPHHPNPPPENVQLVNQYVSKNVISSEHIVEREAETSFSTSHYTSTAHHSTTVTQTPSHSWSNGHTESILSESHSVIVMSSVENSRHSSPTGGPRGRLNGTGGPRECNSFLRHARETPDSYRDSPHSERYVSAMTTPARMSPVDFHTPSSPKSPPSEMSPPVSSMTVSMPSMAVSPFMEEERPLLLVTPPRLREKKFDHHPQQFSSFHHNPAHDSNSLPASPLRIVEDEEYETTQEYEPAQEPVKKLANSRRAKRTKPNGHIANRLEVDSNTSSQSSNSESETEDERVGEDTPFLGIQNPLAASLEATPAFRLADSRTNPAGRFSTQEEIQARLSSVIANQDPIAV

[7] = system: Neuregulin-1 EGF-like domain; assay: small molecules binding NRG1 EGF domain – biochemical, small-molecule microarray, 635 nm fluorescence, primary screen (AID 1081); settings: higher = more signal;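 also: binding of the protein to compounds printed on small-molecule microarray slides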
[8] = FRG1 expression reporter modulators in myotubes – cell-based, C2C12 myotubes, firefly/Renilla luciferase, luminescence, FRG1 inhibition for FSHD, primary screen (AID 1084); settings: FRG1 promoter luciferase, higher = more signal, called active from +8 up or from −8 down
[9] = small molecules captured by biotinylated probe aFST – biochemical, small-molecule microarray, fluorescence 635/667, stem cell growth factor project, primary screen (AID 1086); settings: higher = more signal;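 also: score merges 667 nm fluorescence with signal-to-noise of each printed compound spot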
[10] = binders of probe aHhip on microarray, primary screen, stem cell growth factor project, biochemical, small-molecule microarray, fluorescence 635/667 (AID 1087); settings: higher = more signal;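 also: score merges spot fluorescence at 667nm with spot signal to noise ratio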
[11] = system: PRMT1 (protein arginine N-methyltransferase 1); assay: small molecules binding arginine methyltransferase PRMT1 – biochemical, small-molecule microarray, 635 nm fluorescence, primary screen (AID 1088); settings: higher = more signal;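 also: binding of Prmt1 protein to compounds spotted on small-molecule microarray slides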
[12] = growth effects on S. cerevisiae YJM789 – YJM789 clinical isolate, OD600, 24 h, basal, primary screen (AID 1089); settings: higher = more signal, called active from +8 up or from −8 down;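 also: growth of clinical yeast isolate S. cerevisiae YJM 789 seeded 1000 cells per well; test concentration not given here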
[13] = S. pombe growth modifiers, basal conditions – strain 972, OD600, 24 h, no modulator, primary screen (AID 1090);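 also: basal condition with compound alone and no growth modifier present; test concentration not given here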; settings: S. pombe 972 growth, higher = more signal, called active from +8 up or from −8 down
[14] = budding yeast growth modifiers under rapamycin – strain BY4716, OD600, 96 h, primary screen (AID 1091); also: test concentration not given here; settings: S. cerevisiae BY4716 + rapamycin, higher = more signal, called active from +8 up or from −8 down
[15] = biological target: Torsin-1A-interacting protein 2 (Homo sapiens) (UniProt Q8NFQ8); assay: small molecules binding lysate-expressed LULL1 – cell lysate, human LULL1 lysate, 635/667 nm fluorescence, primary screen (AID 1092); settings: small-molecule microarray, hLULL1 lysate binding, 635 nm fluorescence; higher = more signal;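 also: probe is lysate of COS7 cells overexpressing human LULL1; score merges per-feature 667 nm fluorescence with signal-to-noise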
Torsin-1A-interacting protein 2 (Homo sapiens), sequence (Q8NFQ8 whole entry, looked up): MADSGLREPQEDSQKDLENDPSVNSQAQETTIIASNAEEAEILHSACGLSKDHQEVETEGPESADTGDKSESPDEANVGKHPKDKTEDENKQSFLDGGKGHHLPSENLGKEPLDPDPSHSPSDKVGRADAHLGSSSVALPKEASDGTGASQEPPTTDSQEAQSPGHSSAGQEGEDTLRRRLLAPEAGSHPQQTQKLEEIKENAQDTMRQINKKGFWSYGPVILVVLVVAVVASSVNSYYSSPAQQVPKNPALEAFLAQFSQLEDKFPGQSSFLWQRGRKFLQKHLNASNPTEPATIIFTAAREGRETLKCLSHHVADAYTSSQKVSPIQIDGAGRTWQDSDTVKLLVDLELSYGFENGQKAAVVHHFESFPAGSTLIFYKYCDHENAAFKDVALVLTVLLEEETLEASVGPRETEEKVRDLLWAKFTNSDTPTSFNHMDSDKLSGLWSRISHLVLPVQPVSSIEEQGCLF

[16] = optical density change of DRC41 E. coli – strain DRC41, OD650, 24 h, E. coli filamentation project, primary screen (AID 1093);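 also: MC1000 strain lacking acrAB efflux and sulA so SOS filamentation is blocked; test concentration not given here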; settings: E. coli DRC41 growth, higher = more signal, called active from +8 up or from −8 down
[17] = probe aLefty2 binding to arrayed compounds – biochemical, biotinylated probe, 635/667 nm fluorescence, primary screen (AID 1094); settings: small-molecule microarray, higher = more signal;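 also: score merges spot fluorescence near 667 nm with spot signal-to-noise ratio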
[18] = system: Noggin (protein binding on small-molecule microarray); assay: small molecules binding Noggin protein – biochemical, 635/667 nm fluorescence, primary screen (AID 1095); settings: 635 nm fluorescence, higher = more signal;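 also: score merges 667 nm feature fluorescence with signal to noise over triplicate slides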
[19] = biological target: Neurogenic locus notch homolog protein 3 (Homo sapiens) (UniProt Q9UM47); assay: small molecules binding NOTCH3 protein – biochemical, 635/667 nm fluorescence, primary screen (AID 1096); settings: small-molecule microarray, 635 nm fluorescence, higher = more signal
[20] = probe aEGFR binding to arrayed compounds – biochemical, biotinylated probe, 635/667 nm fluorescence, primary screen (AID 1097); settings: small-molecule microarray, higher = more signal;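 also: probe is a biotinylated anti-EGFR antibody binding compounds printed on slides; score combines fluorescence near 667 nm and signal to noise of each spot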

Structure (SMILES) | composite z-score [1] | composite z-score [2] | composite z-score [3] | composite z-score [4] | composite z-score [5] | composite z-score [6] | composite z-score [7] | z-score [8] | composite z-score [9] | composite z-score [10] | composite z-score [11] | z-score [12] | z-score [13] | z-score [14] | composite z-score [15] | z-score [16] | composite z-score [17] | composite z-score [18] | composite z-score [19] | composite z-score [20]
C=CCOC(=O)[C@H]1[C@@H]2C(=O)O[C@@H](c3ccccc3)[C@@H](c3ccccc3)N2[C@@H](c2ccc(OCCOC(=O)[C@@H]3C[C@@H]4C(=O)N[C@@H](CCCC[N+](C)(C)C)C(=O)N4[C@@H]3c3ccc(O)cc3)cc2)[C@]12C(=O)Nc1ccc(I)cc12 | -0.291 | 0.857 | 0.0559 | 0.719 | 1.24 | 1.44 | 1.11 | 0.687 (inactive) | 0.365 | -0.0088 | 1.53 | 2.31 (inactive) | -1.21 (inactive) | 1.34 (inactive) | 2.44 | -1.94 (inactive) | -0.09 | 1.31 | 1.14 | 0.06
COc1cc(C(O)C2C=CC3C(=O)N(c4ccccc4)C(=O)C3N2Nc2ccccc2)cc(OC)c1OC (stereo not given) | 0.251 | 0.36 | 0.218 | 1.14 | 1.68 | 1.92 | 1.17 | 1.07 (inactive) | 1.48 | 0.189 | 1.54 | -0.722 (inactive) | 0.82 (inactive) | -0.205 (inactive) | 3.71 | -0.651 (inactive) | 0.228 | -0.124 | 1.03 | 0.0473
O=C1C=C(c2ccccc2)C(=O)C2=C1CC([C@H]1Oc3ccccc3S(=O)(=O)N3CCC[C@@H]13)=CC2 | -0.415 | -0.618 | -0.119 | -0.0024 | -0.103 | 0.0032 | -0.702 | -0.7 (inactive) | 1.49 | -0.0296 | 0.345 | -0.418 (inactive) | -3.32 (inactive) | 13.4 (active) | -0.101 | 0.542 (inactive) | -0.183 | -0.194 | 0.0989 | -0.135
COCCOC(=O)N1C(=O)[C@@]2(c3cc(C#CCCO)ccc31)[C@H](c1ccccc1OCCO)N1[C@H](c3ccccc3)[C@H](c3ccccc3)OC(=O)[C@H]1[C@@H]2C(N)=O | -0.455 | -0.0702 | -0.0723 | 0.758 | 1.3 | 1.55 | 1.22 | -1.9 (inactive) | 0.806 | -0.0645 | 1.55 | 1.48 (inactive) | 0.142 (inactive) | 2.99 (inactive) | 3.08 | 2.16 (inactive) | -0.123 | 1.6 | 1.11 | 0.0111
COC(=O)[C@@]1(Cc2ccccc2)[C@H]2c3cc(C(=O)N4CCCC4)n(Cc4ccc(OC)c(OC)c4)c3C[C@H]2CN1C(=O)c1ccccc1 | 0.439 | 0.411 | 0.141 | 0.605 | 1.77 | 2.16 | 1.4 | 0.626 (inactive) | 1.88 | 0.857 | 0.632 | 0.49 (inactive) | 1.06 (inactive) | 1.45 (inactive) | 3.5 | -0.0046 (inactive) | 0.666 | 0.0245 | 1.14 | 0.403
O=C1N(CCS(=O)(=O)c2ccccc2)c2ccccc2C[C@]12N=C(c1ccc(OCCCO)cc1)O[C@@H]2c1ccccc1 | 0.227 | 0.335 | 0.0605 | -0.122 | 1.15 | 0.333 | 1.23 | -0.253 (inactive) | 0.734 | 0.0053 | 1.48 | 2.51 (inactive) | 0.762 (inactive) | 4.39 (inactive) | 3.12 | 0.568 (inactive) | 0.225 | 0.83 | 1.09 | -0.164
[N-]=[N+]=NCc1ccccc1[C@@H]1OC(c2ccc(OCCCO)cc2)=N[C@]1(Cc1ccccc1N=[N+]=[N-])C(=O)NCC(O)CO (stereo not given in full) | -0.166 | 0.57 | 0.145 | 0.61 | 1.53 | 1.99 | 0.981 | 0.0407 (inactive) | 1.84 | 0.272 | 1.18 | 0.263 (inactive) | 0.21 (inactive) | 0.622 (inactive) | 3.29 | 0.712 (inactive) | 0.81 | 0.92 | 0.962 | 0.235
CCCN1C(=O)[C@@]2(c3ccc([N+](=O)[O-])cc3)CC(=O)N(CC34CC5CC(CC(C5)C3)C4)[C@@H]2c2ccc(CO)cc21 | 0.402 | -0.519 | -0.165 | -0.046 | -0.421 | 0.0413 | -0.58 | 0.244 (inactive) | -0.103 | -0.213 | -0.247 | -0.962 (inactive) | -0.365 (inactive) | -1.93 (inactive) | 0.162 | -0.19 (inactive) | -0.0099 | 0.047 | -0.184 | 0.142
C=C(CCCC)/C(=C/C[C@H](OC(C)=O)c1cccc(OCCO)c1)c1cnc2ccccc2c1 | 0.243 | -0.194 | -0.116 | 0.0835 | 0.16 | -0.0759 | 0.244 | -0.45 (inactive) | -0.381 | -0.0994 | 0.12 | 1.94 (inactive) | 0.924 (inactive) | 1.32 (inactive) | -0.0488 | 0.442 (inactive) | -0.116 | -0.271 | 0.0799 | -0.169
CCCCCC1=C2CNC(Cc3ccccc3)(C(=O)OC)C=C2C(C)C1=O (stereo not given) | 1.16 | 0.249 | -0.0593 | 0.279 | 0.227 | 0.932 | 0.446 | 1.53 (inactive) | 0.602 | 0.604 | -0.488 | 0.194 (inactive) | -0.331 (inactive) | 1.2 (inactive) | 2.5 | -0.791 (inactive) | 0.226 | -1.49 | -0.638 | -0.0632
